Activity calls are given as the source filed them.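 How the source made its calls, unless noted: active means visual image review flags a hit and inhibition of aggregation exceeds 20%; inconclusive means visual hit but inhibition at or below 20%; inactive means no hit on visual image review.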

The values that follow come from PubChem BioAssay.

A short description of one assay: reduction of polyQ htt aggregates in cells – imaging, exon1htt(103Q)mCFP cells, high-content imaging, primary screen (AID 483).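 Further: compound exposure lasted 3 days before fixation.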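 On nuclei count: percent of the per-plate median nuclei count of sample wells.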 Particulars: exon1htt(103Q)mCFP cell line, aggregate imaging, at 2 µM; inhibition of aggregation: stronger effect = higher value; nuclei count: measured here: cell count, toxicity.
Turning to `COC(=O)c1sc(S(=O)(=O)NCc2cccs2)c(C(=O)OC)c1C`, the inhibition of aggregation was 0.4% (inactive) and the nuclei count turned out to be 85.3%.

As to `CS(=O)(=O)N1CCN(c2ccccc2NC(=O)c2cccs2)CC1`, the inhibition of aggregation was -6.7% (inactive) and the nuclei count turned out to be 105%.

As for `O=C(Nc1ccccc1)C1=C(O)CC(c2ccoc2)CC1=Nc1ccccc1` (stereo not given), the nuclei count came to 94.4% and the inhibition of aggregation was 7.8% (inactive).

In the case of `CCCCCc1c(C)nc(N2CCc3ccccc32)[nH]c1=O`, the inhibition of aggregation is -1.3% (inactive) and the nuclei count came to 112%.

As for `CCOC(=O)c1cccc(NC(=O)CNS(=O)(=O)c2cccs2)c1`, the inhibition of aggregation is -11.6% (inactive) and the nuclei count was 108%.

With `CN(C)CCCN1C(=O)CSC1c1ccccc1` (stereo not given), the inhibition of aggregation was 30.6% (inactive) and the nuclei count came to 93.9%.

As for `COc1cc2c(cc1OC)-c1nnc(-c3cccs3)n1C(C)(C)C2`, the nuclei count stood at 106% and the inhibition of aggregation is -30.2% (inactive).

On to `Cn1cc(Br)c(C(=O)NC2CCCCC2)n1`, for which the inhibition of aggregation is -0.3% (inactive) and the nuclei count was 105%.

In the case of `COC(=O)c1ccc(CNC(=O)CSc2nc3sc(C)c(C)c3c(=O)n2C)o1`, the inhibition of aggregation is 12.1% (inactive) and the nuclei count worked out at 94.6%.

`Cn1c(=O)c2c(nc(NCCCO)n2C/C=C/c2ccccc2)n(C)c1=O`: the nuclei count turned out to be 112% and the inhibition of aggregation was 1.8% (inactive).

Turning to `CCOC(=O)N1CCN(CCC(=O)c2ccc(Cl)cc2)CC1`, the inhibition of aggregation is -1.1% (inactive) and the nuclei count was 116%.

`CCOC(=O)C1CCCN(c2c(NCc3ccco3)c(=O)c2=O)C1` (stereo not given): the nuclei count turned out to be 99.7% and the inhibition of aggregation was -5.7% (inactive).

In the case of `CCCCn1c(CNC(=O)CCC)nc2ccccc21`, the nuclei count is 124% and the inhibition of aggregation was -10.7% (inactive).

For `CCC(c1nnnn1C(C)(C)C)N1CCN(C2CCCC2)CC1` (stereo not given), the nuclei count was found to be 124% and the inhibition of aggregation was -7.5% (inactive).

As to `CC(C)(C)c1nnc(NC(=O)C2CCN(c3ncccn3)CC2)s1`, the inhibition of aggregation was -2.6% (inactive) and the nuclei count amounted to 106%.

Take `CCN1CCN(C(CNC(=O)c2ccc3c(c2)OCO3)c2cccnc2)CC1` (stereo not given): the nuclei count came to 98% and the inhibition of aggregation was 0.6% (inactive).

Consider `COc1ccc(C(=O)CSc2nnc(C3CCCCC3)n2N)c(OC)c1`, for which the nuclei count was 97.2% and the inhibition of aggregation is 24.4% (inactive).

For the compound `COC(=O)c1c(NC(=O)CSc2nnnn2C)sc(C)c1C`, the inhibition of aggregation was -4.7% (inactive) and the nuclei count was determined as 95.6%.

On to `CCOC(=O)C(C)(C)Sc1nc2c(cnn2-c2ccc(Cl)cc2)c(=O)[nH]1`, for which the nuclei count turned out to be 119% and the inhibition of aggregation was -10.2% (inactive).

Regarding `O=c1ccc2cc3c([nH]c4ccc(Br)cc43)oc-2c1O`, the inhibition of aggregation is -0.5% (inactive) and the nuclei count is 111%.

Consider `O=C(OCC(=O)N1CCCC1)c1ccccc1OCc1ccccc1`, for which the nuclei count amounted to 95.3% and the inhibition of aggregation was -9.8% (inactive).

As for `Cc1ccc2cc(CN(Cc3ccc4c(c3)OCO4)Cc3nnnn3Cc3ccco3)c(=O)[nH]c2c1C`, the inhibition of aggregation was 29.2% (inactive) and the nuclei count was 49%.

For `COc1ccc(Br)cc1S(=O)(=O)N1CC(C)OC(C)C1` (stereo not given), the inhibition of aggregation was -12.3% (inactive) and the nuclei count is 94%.

In the case of `CCc1nnc(NC(=O)c2cc3ccccc3oc2=O)s1`, the inhibition of aggregation is 15.7% (inactive) and the nuclei count was determined as 96.9%.

With `O=c1c[n+]([O-])c2ccccc2n1OCc1c(F)cccc1F`, the nuclei count stood at 87.6% and the inhibition of aggregation was -13.7% (inactive).

For `Cc1ccc(-n2cnnn2)c2cccnc12`, the inhibition of aggregation is -7% (inactive) and the nuclei count came to 104%.

In the case of `O=C(c1ccc(S(=O)(=O)N2CCOCC2)cc1)N(c1ccc(F)cc1)C1C=CS(=O)(=O)C1` (stereo not given), the inhibition of aggregation is 30.2% (inactive) and the nuclei count worked out at 111%.

`Cn1c(=O)c2c(nc(CN3CCCCC3)n2CCc2ccccc2)n(C)c1=O`: the nuclei count was 79% and the inhibition of aggregation was -29.9% (inactive).

Take `O=C(CCNS(=O)(=O)c1ccc(Cl)cc1)NCc1ccccn1`: the inhibition of aggregation is 5.7% (inactive) and the nuclei count was 78.6%.

For the compound `CCOC(=O)CNC(=O)Nc1nnc(-c2ccc(OCC)cc2)o1`, the nuclei count was determined as 91.3% and the inhibition of aggregation is 3.3% (inactive).

`CN(C)S(=O)(=O)c1ccc(Oc2ccc(S(=O)(=O)N(C)C)cc2)cc1`: the nuclei count stood at 89.3% and the inhibition of aggregation was -0.5% (inactive).

Turning to `CCCCc1c(O)nc(N2CCN(Cc3ccccc3)CC2)[nH]c1=O`, the nuclei count turned out to be 97.1% and the inhibition of aggregation is 9.1% (inactive).

Take `CCCc1cc(=O)[nH]c(SCc2ccccc2)n1`: the nuclei count amounted to 99.8% and the inhibition of aggregation is -3.9% (inactive).

Turning to `CCOC(=O)N1CCC(c2cc(=O)n3[nH]cc(C(=O)OC)c3n2)CC1`, the inhibition of aggregation is -16.8% (inactive) and the nuclei count amounted to 58.3%.

Take `c1ccc(C2(Cn3ccc4ccccc43)OCCO2)cc1`: the nuclei count was found to be 109% and the inhibition of aggregation is -6% (inactive).

Regarding `O=C(Nc1ccccc1)N(O)c1ccc(Cl)cc1`, the nuclei count came out at 90.3% and the inhibition of aggregation was 38.9% (active).

As for `S=c1[nH]nc(-c2cccc(Br)c2)o1`, the inhibition of aggregation was 15.6% (inactive) and the nuclei count was found to be 110%.

Turning to `N#CC1=C(N)C(C#N)(C#N)[C@H](c2ccsc2)[C@H]2COCC=C12`, the inhibition of aggregation was 1.7% (inactive) and the nuclei count worked out at 98.1%.

On to `COC(=O)CCC(=O)Nc1cccc(Br)c1`, for which the nuclei count was 111% and the inhibition of aggregation is -24.7% (inactive).

For the compound `C=CCOC(=O)C1=C(C)OC(N)=C(C#N)C1c1ccc2c(c1)OCO2` (stereo not given), the inhibition of aggregation was -3% (inactive) and the nuclei count came to 90.4%.

A further assay is described as follows: endothelial E-selectin expression blockers – imaging, HUVEC, immunofluorescence, MLSMR starter and 10KST1 sets, primary screen (AID 487;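 active means visually confirmed hit in the image check and inhibition above 20%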;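 on inhibition: signal is fraction of cell area covered by stained E-selectin grains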;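 on nuclei count: 100% = median nuclei count of all wells on the same plate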). Particulars: HUVEC TNFalpha-induced E-selectin immunofluorescence imaging, at 2 µM; inhibition: stronger effect = higher value; nuclei count: measured here: cell number, toxicity.
For orientation: inhibition means the change of the read-out against control, counted positive when it falls. On to `COC(=O)c1sc(S(=O)(=O)NCc2cccs2)c(C(=O)OC)c1C`, for which the nuclei count is 101% and the inhibition is 12.1% (inactive).

With `CS(=O)(=O)N1CCN(c2ccccc2NC(=O)c2cccs2)CC1`, the nuclei count worked out at 89.5% and the inhibition is -0.6% (inactive).

On to `O=C(Nc1ccccc1)C1=C(O)CC(c2ccoc2)CC1=Nc1ccccc1` (stereo not given), for which the nuclei count was determined as 121% and the inhibition was -80.4% (inactive).

For `CCCCCc1c(C)nc(N2CCc3ccccc32)[nH]c1=O`, the nuclei count amounted to 89.4% and the inhibition is -5.8% (inactive).

For `CCOC(=O)c1cccc(NC(=O)CNS(=O)(=O)c2cccs2)c1`, the nuclei count worked out at 134% and the inhibition is -7.8% (inactive).

For `CN(C)CCCN1C(=O)CSC1c1ccccc1` (stereo not given), the nuclei count worked out at 104% and the inhibition is -57.4% (inactive).

For the compound `COc1cc2c(cc1OC)-c1nnc(-c3cccs3)n1C(C)(C)C2`, the nuclei count amounted to 114% and the inhibition is -58.9% (inactive).

Turning to `Cn1cc(Br)c(C(=O)NC2CCCCC2)n1`, the inhibition is -145% (inactive) and the nuclei count worked out at 238%.

With `COC(=O)c1ccc(CNC(=O)CSc2nc3sc(C)c(C)c3c(=O)n2C)o1`, the nuclei count was 95.6% and the inhibition is 5.6% (inactive).

With `Cn1c(=O)c2c(nc(NCCCO)n2C/C=C/c2ccccc2)n(C)c1=O`, the nuclei count stood at 153% and the inhibition was -45.2% (inactive).

As to `CCOC(=O)N1CCN(CCC(=O)c2ccc(Cl)cc2)CC1`, the inhibition is -30.8% (inactive) and the nuclei count turned out to be 69.7%.

Consider `CCOC(=O)C1CCCN(c2c(NCc3ccco3)c(=O)c2=O)C1` (stereo not given), for which the nuclei count turned out to be 128% and the inhibition is -52.6% (inactive).

Turning to `CCCCn1c(CNC(=O)CCC)nc2ccccc21`, the inhibition is -30.1% (inactive) and the nuclei count stood at 116%.

For `CCC(c1nnnn1C(C)(C)C)N1CCN(C2CCCC2)CC1` (stereo not given), the inhibition was -46.6% (inactive) and the nuclei count was 128%.

As for `CC(C)(C)c1nnc(NC(=O)C2CCN(c3ncccn3)CC2)s1`, the inhibition is -13.7% (inactive) and the nuclei count was found to be 111%.

`CCN1CCN(C(CNC(=O)c2ccc3c(c2)OCO3)c2cccnc2)CC1` (stereo not given): the inhibition was -10.9% (inactive) and the nuclei count was determined as 109%.

As for `COc1ccc(C(=O)CSc2nnc(C3CCCCC3)n2N)c(OC)c1`, the nuclei count was 89.1% and the inhibition is 99.1% (active).

In the case of `COC(=O)c1c(NC(=O)CSc2nnnn2C)sc(C)c1C`, the inhibition was 30.9% (inactive) and the nuclei count worked out at 101%.

Take `CCOC(=O)C(C)(C)Sc1nc2c(cnn2-c2ccc(Cl)cc2)c(=O)[nH]1`: the inhibition is -27.2% (inactive) and the nuclei count amounted to 102%.

Take `O=c1ccc2cc3c([nH]c4ccc(Br)cc43)oc-2c1O`: the nuclei count stood at 109% and the inhibition is -84.7% (inactive).

`O=C(OCC(=O)N1CCCC1)c1ccccc1OCc1ccccc1`: the inhibition is -42.5% (inactive) and the nuclei count is 123%.

As for `Cc1ccc2cc(CN(Cc3ccc4c(c3)OCO4)Cc3nnnn3Cc3ccco3)c(=O)[nH]c2c1C`, the nuclei count stood at 109% and the inhibition is -79.9% (inactive).

Turning to `COc1ccc(Br)cc1S(=O)(=O)N1CC(C)OC(C)C1` (stereo not given), the inhibition was -42.7% (inactive) and the nuclei count came out at 104%.

For the compound `CCc1nnc(NC(=O)c2cc3ccccc3oc2=O)s1`, the inhibition was -67.3% (inactive) and the nuclei count came to 96.3%.

With `O=c1c[n+]([O-])c2ccccc2n1OCc1c(F)cccc1F`, the nuclei count came to 110% and the inhibition was -236% (inactive).

Take `Cc1ccc(-n2cnnn2)c2cccnc12`: the nuclei count worked out at 102% and the inhibition was -17% (inactive).

Take `O=C(c1ccc(S(=O)(=O)N2CCOCC2)cc1)N(c1ccc(F)cc1)C1C=CS(=O)(=O)C1` (stereo not given): the nuclei count stood at 107% and the inhibition was -74.8% (inactive).

In the case of `Cn1c(=O)c2c(nc(CN3CCCCC3)n2CCc2ccccc2)n(C)c1=O`, the inhibition was -3.5% (inactive) and the nuclei count is 158%.

Consider `O=C(CCNS(=O)(=O)c1ccc(Cl)cc1)NCc1ccccn1`, for which the nuclei count turned out to be 101% and the inhibition is 0.3% (inactive).

Turning to `CCOC(=O)CNC(=O)Nc1nnc(-c2ccc(OCC)cc2)o1`, the nuclei count was 103% and the inhibition is -12.6% (inactive).

On to `CN(C)S(=O)(=O)c1ccc(Oc2ccc(S(=O)(=O)N(C)C)cc2)cc1`, for which the nuclei count is 80.6% and the inhibition is 8.2% (inactive).

On to `CCCCc1c(O)nc(N2CCN(Cc3ccccc3)CC2)[nH]c1=O`, for which the nuclei count stood at 101% and the inhibition is -61% (inactive).

For `CCCc1cc(=O)[nH]c(SCc2ccccc2)n1`, the inhibition was -110% (inactive) and the nuclei count came to 101%.

Regarding `CCOC(=O)N1CCC(c2cc(=O)n3[nH]cc(C(=O)OC)c3n2)CC1`, the nuclei count turned out to be 103% and the inhibition is 7.4% (inactive).

Regarding `c1ccc(C2(Cn3ccc4ccccc43)OCCO2)cc1`, the nuclei count worked out at 123% and the inhibition is -115% (inactive).

Regarding `O=C(Nc1ccccc1)N(O)c1ccc(Cl)cc1`, the nuclei count amounted to 85.6% and the inhibition was 44.1% (inactive).

For the compound `S=c1[nH]nc(-c2cccc(Br)c2)o1`, the inhibition is -57.8% (inactive) and the nuclei count was found to be 120%.

Consider `N#CC1=C(N)C(C#N)(C#N)[C@H](c2ccsc2)[C@H]2COCC=C12`, for which the inhibition is 8.2% (inactive) and the nuclei count is 93.1%.

Consider `COC(=O)CCC(=O)Nc1cccc(Br)c1`, for which the nuclei count was 91.4% and the inhibition is 56.2% (active).

Take `C=CCOC(=O)C1=C(C)OC(N)=C(C#N)C1c1ccc2c(c1)OCO2` (stereo not given): the inhibition is 9.6% (inactive) and the nuclei count was found to be 136%.
